# PubChem BioAssay (NCI)
# Compounds without any hit were thinned out: in the full panel of roughly 83,000, 20% have a hit.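 The endpoint reported here, percent growth, reads 100 for growth as untreated, 0 for no net growth and -100 for all cells dead.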 Values without a mark were called inactive. Calls of active or inactive are those of the source. The calls were made as follows: active = growth percent below 10; inactive = the rest.
# Experiments:
# Experiment in all cases: NCI-60 one-dose screen, 48 h (100 = growth as untreated, 0 = no growth, -100 = all killed)
# Conditions in all cases: 10 µM unless noted
# [1] = test system: SR leukemia
# [2] = test system: RPMI-8226 leukemia
# [3] = test system: OVCAR-8 ovarian
# [4] = test system: OVCAR-5 ovarian
# [5] = test system: OVCAR-4 ovarian
# [6] = test system: SK-OV-3 ovarian
# [7] = test system: IGROV1 ovarian
# [8] = test system: HS 578T breast
# [9] = test system: NCI/ADR-RES ovarian
# [10] = test system: T-47D breast
# [11] = test system: BT-549 breast
# [12] = test system: MDA-MB-435 melanoma
# [13] = test system: SW-620 colon
# [14] = test system: MCF7 breast
# [15] = test system: HCT-116 colon
# [16] = test system: HCC-2998 colon
# [17] = test system: KM12 colon
# [18] = test system: OVCAR-3 ovarian
Structure (SMILES),growth [1],growth [2],growth [3],growth [4],growth [5] [%],growth [6],growth [7],growth [8] [%],growth [9],growth [10],growth [11],growth [12],growth [13],growth [14] [%],growth [15],growth [16],growth [17],growth [18]
COc1ccc(C2SCC(=O)N2NC(=O)c2ccc(NC(=O)c3ccccn3)cc2)cc1OC (stereo not given),90.9%,96.3%,98%,100%,100,102%,101%,102,105%,97.8%,102%,104%,104%,104,100%,104%,95.8%,
CCSc1nnc(Nc2ccc(C(C)C)cc2)s1,69.4%,72.2%,109%,87.1%,84,104%,-7.13% (active),,87.6%,78.7%,103%,86.7%,84.1%,95.2,72.3%,92.7%,83.9%,106%
CCn1cc(C(=O)O)c(=O)c2cc(F)c(N3CCN(S(=O)(=O)c4ccc(OC)c(OC)c4)CC3)cc21,88.3%,99.3%,102%,102%,110,135%,108%,,107%,87.2%,105%,98.9%,113%,100,105%,104%,96.2%,109%
O=C(O)c1ccc(-n2c(=O)c3ccccc3c3ccccc3c2=O)cc1,87.6%,103%,111%,99.6%,119,101%,116%,,112%,92.8%,107%,103%,110%,96.3,104%,110%,104%,111%
CCn1cc(C(=O)O)c(=O)c2cc(F)c(N3CCN(S(=O)(=O)c4ccc(Cl)cc4Cl)CC3)cc21,-19.7% (active),9.07% (active),5.84% (active),7.92% (active),129,1.7% (active),7.5% (active),,9.34% (active),1.7% (active),-4.59% (active),12.8%,16.4%,89.2,6.37% (active),30.6%,9.4% (active),7.89% (active)
COc1ccc(NC(=O)CSc2nc3ccccc3c(=O)n2-c2ccccc2C(F)(F)F)c(OC)c1OC,103%,93.1%,98%,97.5%,97.3,89.4%,127%,,102%,,99.8%,107%,95.3%,97.8,98.3%,118%,101%,104%
O=c1oc2c([nH]c3ccc4ccccc4c32)c2ccccc12,102%,103%,104%,112%,109,107%,118%,,104%,77.5%,104%,105%,98.3%,73.7,102%,,106%,109%
Nc1c(C(=O)c2ccc(F)cc2)sc2nc3c(cc12)CCCC3,46.3%,77.6%,78.5%,97%,83.9,73.1%,77.1%,,44.8%,79.9%,90.7%,22.5%,81%,80.4,72.2%,,66.2%,87.6%
COC1=CC(c2ccc[nH]2)=N/C1=C\c1[nH]c(C)c(C(=O)CCC(=O)Oc2ccc3c(c2)CCC2C3CC[C@]3(C)[C@@H](O)CC[C@@H]23)c1C (stereo not given in full),-17.6% (active),-12.2% (active),-3.79% (active),27.7%,43.1,51.1%,16.8%,20.4,8.32% (active),20.5%,27%,11.9%,-51.1% (active),13.6,-84.2% (active),9.51% (active),3.48% (active),
Cc1ccc(C2=NN(c3ccc(S(=O)(=O)NC(=O)NCc4ccccc4)cc3)C(c3ccc(N(C)C)cc3)C2)c(C)c1 (stereo not given),21.5%,16.6%,30.6%,55.1%,57.7,88.3%,54.1%,,33.7%,,40.9%,1% (active),,28.9,39.7%,27.7%,34.5%,38.3%
